Experimental findings from PubChem BioAssay AID588590 (National Center for Advancing Translational Sciences (NCATS), 2011) are described below.

Among all 390,000 compounds or so, about 4,000 (1%) were called active. Inconclusive results (about 7%) are left out. For the sample, actives were picked, then their nearest neighbours and some compounds at random. A number with no mark means an inactive call. Calls come from the whole dose curve; as a rule, active = well fitted inhibition curve with a large enough effect; inconclusive = small, poorly fitted or top-dose-only effect, or another doubt; inactive = no such curve, though single readings can be large or run the other way.
Potency is the fitted concentration of half-maximal effect.

Chain of DNA polymerase iota (Homo sapiens) (Q9UNA4 whole entry, looked up): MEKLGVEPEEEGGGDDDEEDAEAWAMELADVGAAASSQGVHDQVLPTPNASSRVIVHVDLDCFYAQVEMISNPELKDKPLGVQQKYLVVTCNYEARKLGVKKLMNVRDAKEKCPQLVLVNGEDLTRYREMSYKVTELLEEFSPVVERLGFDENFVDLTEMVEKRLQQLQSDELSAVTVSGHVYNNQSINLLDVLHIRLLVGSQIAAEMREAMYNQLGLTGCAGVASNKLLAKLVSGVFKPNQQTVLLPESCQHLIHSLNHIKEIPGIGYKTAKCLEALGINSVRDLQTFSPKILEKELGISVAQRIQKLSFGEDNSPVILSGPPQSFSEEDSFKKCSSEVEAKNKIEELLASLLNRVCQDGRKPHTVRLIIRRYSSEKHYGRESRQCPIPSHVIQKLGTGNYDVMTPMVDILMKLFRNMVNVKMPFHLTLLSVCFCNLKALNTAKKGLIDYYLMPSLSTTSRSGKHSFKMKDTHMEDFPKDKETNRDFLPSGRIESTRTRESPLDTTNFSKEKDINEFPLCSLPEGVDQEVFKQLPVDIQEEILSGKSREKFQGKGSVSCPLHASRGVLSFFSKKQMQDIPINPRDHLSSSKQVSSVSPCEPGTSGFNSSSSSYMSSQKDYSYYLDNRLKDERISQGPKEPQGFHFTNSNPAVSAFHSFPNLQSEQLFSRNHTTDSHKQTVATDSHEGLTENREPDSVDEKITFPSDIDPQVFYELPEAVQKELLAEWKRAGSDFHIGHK

For this assay, the target named is DNA polymerase iota (Homo sapiens) (UniProt Q9UNA4). The experiment in a line: qHTS for Inhibitors of Polymerase Iota. The following applies: Pol iota fluorescent replication assay, 10 min; series mostly up to 115 µM; activity, negative = inhibition: at the top concentration. An excerpt:
DNA polymerases, such as Pol iota, are specifically involved in DNA repair. Pol iota specifically plays an important role in translesion synthesis, where the normal high-fidelity DNA polymerases cannot proceed and DNA synthesis stalls. […] Thus, while pol eta's (and most likely iota's) normal function is to protect humans against the deleterious consequences of DNA damage, under certain conditions they can have deleterious effects on human health. As a consequence, we propose to utilize a high throughput replication assay to identify small molecule inhibitors of pol iota.
In a collaboration between the National Institute of Child Health & Human Development (NICHD) and NIH Chemical Genomics Center, a high-throughput, fluorescent screen was developed to screen the NIH Molecular Libraries Small Molecule Repository (MLSMR). This screen is used to identify inhibitors of pol iota.
NIH Chemical Genomics Center [NCGC]
NIH Molecular Libraries Probe Centers Network [MLPCN]
Assay Submitter (PI): Roger Woodgate, NICHD)
Three microliters of reagents (buffer in column 3 and 4 as negative control and 10 nM Pol iota in columns 1, 2, and 5-48) will be dispensed into 1,536-well black solid-bottomed plate. Compounds (23 nL) will be transferred via Kalypsys pin tool equipped with 1536-pin array. The plates will then be incubated for 15 min at room temperature, and 1 µL substrate (50 nM final concentration) will be added to start the reaction and kinetically read twice at 0 min and 10 min on the Viewlux reader.
(In general: In qHTS, concentration-response curves come from the screen itself.)
Regarding `O=C1C[C@H]2C=CCc3cccc(c32)CN1Cc1ccccc1`, the “activity, negative = inhibition” value is 2.61%.

For the molecule `COc1cccc(C(=O)NC(=O)Nc2ccc(-c3cc(C(F)(F)F)nn3-c3ccccc3)cc2)c1`, the “activity, negative = inhibition” value is -5.55%. The same measure, in the same setting: the value for `N#Cc1ccsc1NC(=O)CN1CCCCC1` was 4.32%; that for `COc1ccc(OC)c(NC(=O)/C=C/c2ccc(C)o2)c1` was -16%; that for `CCCCCC(=O)Nc1ccc(S(=O)(=O)Nc2ccc(Cl)nn2)cc1` was -8.6%. For the molecule `CC(=O)N(C1=C(Cl)C(=O)c2ccccc2C1=O)c1ccc(C(=O)O)cc1`, the Potency is 3.16 µM (active). As for `COC(=O)c1ccc(NC(=O)c2cccc3c2C(=O)N(C2CCCCC2)C3)cc1`, the “activity, negative = inhibition” value is 42.3%. Still for that read-out and setting: the value for `NS(=O)(=O)c1ccc(NS(=O)(=O)/C=C/c2ccccc2)cc1` was 30%. As for `Cc1ccc(N2C(=O)S/C(=C/c3cn(C)c4ccccc34)C2=O)cc1`, the “activity, negative = inhibition” value is 40.9%. Still for that read-out and setting: the value for `COC(=O)c1ccccc1NC(=O)c1ccc2c(=O)n3c(nc2c1)CCCCC3` was 17%; that for `CCc1nnc(SCc2c(F)cccc2Cl)c2cc3sccc3n12` was 9.66%; that for `CSc1n[nH]c(-c2ccco2)n1` was -17.7%. `COc1ccc(NC(=O)c2ccco2)cc1NC(=O)COc1ccc(C)c(C)c1`: the Potency was 70.8 µM (active). Regarding `CCNC(=O)Cn1nc(C)n2c(cc3c(OC)cccc32)c1=O`, the “activity, negative = inhibition” value was 2.21%. For the molecule `CCOc1ccc(N(CC)S(=O)(=O)N2CCCC(C(=O)NCc3ccc(Cl)cc3)C2)cc1` (stereo not given), the “activity, negative = inhibition” value was 4.52%. `CC(=O)Nc1ccc(NC(=O)C2CCCN(S(=O)(=O)c3ccc4c(c3)CCCC(=O)N4)C2)cc1` (stereo not given): the “activity, negative = inhibition” value was 2.46%. Consider `COC(=O)c1cnc(N2CCN(c3ccccc3OC)CC2)c2ccccc12`, for which the “activity, negative = inhibition” value was -17.2%. The same measure, in the same setting: the value for `COc1cc(/C=C/C(=O)OCC(=O)NC(=O)NCc2ccccc2)ccc1OCC#N` was -6.58%. On to `Cc1ccc(C)c(N2CCN(Cc3nnc(-c4ccccc4)o3)CC2)c1`, for which the “activity, negative = inhibition” value was 20.8%. For `COc1ccc(C(=O)Nc2cccc(/C=C(/CCC(=O)O)c3nc4ccccc4s3)c2)cc1`, the Potency was 12.6 µM (active). `COc1cc2c(cc1OC)C(C(=O)Nc1cc(C)c(OC)c(C)c1)CC(=O)N2` (stereo not given): the “activity, negative = inhibition” value was 62.9%. Same read-out and setting: the value for `COc1cccc(CNC(=O)CSc2c3c(nc4cc(Cl)ccc24)CCCC3)c1` was 25.5%; that for `O=c1[nH]c(CN2CCN(S(=O)(=O)c3ccc4c(c3)OCCO4)CC2)nc2sc3c(c12)CCCC3` was 3.88%; that for `O=C(Nc1ccc(-c2ccc3nncn3n2)cc1)C1CCCCC1` was 37.4%. As to `Cc1nn(C)c2c1c(C(F)(F)F)cc(=O)n2C(C)C(=O)NCc1ccc(Cl)cc1` (stereo not given), the “activity, negative = inhibition” value was -26.1%. `COc1cccc(CNC(=O)c2nnn(CC(=O)Nc3cc(Cl)ccc3C)c2N)c1`: the Potency is 50.1 µM (active).

As for `O=C(O)c1ccc(NN=CC2=C(N3CCOCC3)/C(=C/c3ccccc3)CC2)cc1`, the Potency is 20 µM (active). Take `Cc1ccc(/C=N/NC(=O)c2cc3ccccc3cc2O)o1`: the Potency is 50.1 µM (active). Consider `CSC1=N/C(=C\C=C\c2cccs2)C(=O)S1`, for which the Potency was 15.8 µM (active). As to `Cc1ccc(Cl)cc1N1CCN(C(=O)C2CCC(CNS(=O)(=O)c3cccs3)CC2)CC1` (stereo not given), the “activity, negative = inhibition” value is 4.99%. `Cc1nc2nc(SCC(=O)NCc3ccco3)nn2c(C)c1Cc1ccccc1`: the Potency is 50.1 µM (active). Consider `Cn1c(SCC(=O)N2CCCc3ccccc32)ncc(C(=O)Nc2ccc(F)cc2)c1=O`, for which the “activity, negative = inhibition” value is 17.9%.

Consider `CN(C)C(CNC(=O)c1cccc(C#N)c1)c1ccco1` (stereo not given), for which the “activity, negative = inhibition” value was -7.23%.

Take `CCOc1ccccc1NC(=O)Cc1cccs1`: the Potency was 44.7 µM (active). On to `CCOC(=O)CSC1=Nc2ccccc2C2=NC(CCC(=O)NCc3ccc(F)cc3)C(=O)N12` (stereo not given), for which the “activity, negative = inhibition” value is 0.348%. On the same count and under the same terms, the value for `CN1CCN(C(CNC(=O)c2ccccc2F)c2ccc3c(c2)OCO3)CC1` (stereo not given) was 28.1%; that for `Cc1c(C)n(Cc2ccc(Cl)cc2)c2ccc(C(=O)NCCc3ccc(S(N)(=O)=O)cc3)cc12` was -6.81%; that for `C/C=C/NNC(=O)Cc1ccc(OC)cc1` was 11.8%. For the molecule `C1=C(N2CCOCC2)/C(=C/c2nc3ccccc3[nH]2)CC1`, the Potency is 14.1 µM (active). In the case of `C/C(=N\Nc1ccc(S(N)(=O)=O)cc1[N+](=O)[O-])c1cccs1`, the Potency is 25.1 µM (active). Regarding `COc1ccccc1N1CCN(c2ncnc3onc(-c4cccc(Cl)c4)c23)CC1`, the “activity, negative = inhibition” value is 27.2%. On to `COc1ccc(NC(=O)CSc2nc3ccccc3n2CC(=O)N2CCCCC2C)cc1` (stereo not given), for which the “activity, negative = inhibition” value was -7.07%. Same read-out and setting: the value for `COc1ccc(CCNC(=O)Cn2c(=O)cc(C(F)(F)F)c3c(C)nn(C)c32)c(OC)c1` was -7.16%. On the same count and under the same terms, with `CC(=O)c1ccc(S(=O)(=O)N2CCC3(CC2)OCCO3)cc1` the figure was 16.8%. In the case of `CCc1nc2cccnc2n1-c1ccc(CC(=O)Nc2c(C)cccc2C)cc1`, the “activity, negative = inhibition” value is 7.57%. On the same count and under the same terms, with `Cc1ccc(S(=O)(=O)N2CCN(S(=O)(=O)N3CCOCC3)CC2)cc1` the figure was -16.2%; with `CN(Cc1ccccc1)c1ccc(/C=C/c2ccnc3ccccc23)cc1`, 0.933%. In the case of `Cc1ccc(-n2ncc3c(=O)n(-c4ccc(C)c(C)c4)c(-c4ccco4)nc32)cc1`, the “activity, negative = inhibition” value was 24.7%.

As for `Cc1ccc2[nH]c3c(=O)n(CC(=O)NC(C)C)ncc3c2c1`, the “activity, negative = inhibition” value was -5.61%. On the same count and under the same terms, the value for `C/C(CC(=O)N1CCN(C=O)CC1)=N\NC(=O)c1ccc(Br)cc1` was -25.6%.
